Among the test systems are SR leukemia; RPMI-8226 leukemia; OVCAR-8 ovarian; OVCAR-5 ovarian; OVCAR-4 ovarian; SK-OV-3 ovarian; IGROV1 ovarian; OVCAR-3 ovarian; HS 578T breast; NCI/ADR-RES ovarian; T-47D breast; BT-549 breast; MDA-MB-435 melanoma; SW-620 colon; MCF7 breast; HCT-116 colon; HCC-2998 colon; KM12 colon.
What all share (experiment): NCI-60 one-dose screen, 48 h (100 = growth as untreated, 0 = no growth, -100 = all killed)
What all share (settings): 10 µM

This is part of a sample that, as a whole, favours compounds with a hit. Of some 83,000 tested, about 20% had one in any assay.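 Cell lines were cultured in 96-well plates, exposed to a single compound concentration, and assessed for percent growth 48 hours later.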 Unmarked numbers belong to inactive results. Active and inactive are the calls of the source. The calls were made as follows: active = growth percent below 10; inactive = the rest.

Our source for the growth values is PubChem BioAssay (NCI).

Turning to `[O-]c1c[n+](-c2ccc(Cl)cc2)no1`, the growth in the assay with SR leukemia is 97.9%; in the assay on RPMI-8226 leukemia, 101%; in the assay on OVCAR-8 ovarian, 106%; in the assay with OVCAR-5 ovarian, 96.7%; in the assay with OVCAR-4 ovarian, 82.1%; in the assay on SK-OV-3 ovarian, 105%. Moreover, the growth with IGROV1 ovarian is 80.7%; in the assay with OVCAR-3 ovarian, 104%; in the assay with HS 578T breast, 101%; in the assay with NCI/ADR-RES ovarian, 103%; in the assay on T-47D breast, 83.5%; in the assay on BT-549 breast, 107%. Besides, the growth with MDA-MB-435 melanoma was 100%; with SW-620 colon it was 97.5%; in the assay on MCF7 breast, 84.9%; in the assay with HCT-116 colon it was 102%; in the assay with HCC-2998 colon, 101%; with KM12 colon, 95.8%.

Regarding `N#C/C(=C/c1cc([N+](=O)[O-])ccc1Cl)C(N)=O`, the growth in the assay on SR leukemia was 8.43% (active); in the assay with RPMI-8226 leukemia it was 68.7%; in the assay with OVCAR-8 ovarian, 82.5%; in the assay on OVCAR-5 ovarian, 107%; in the assay with OVCAR-4 ovarian, 94.2%; in the assay with SK-OV-3 ovarian, 95.5%. Further, the growth with IGROV1 ovarian was 69.9%; with OVCAR-3 ovarian, 104%; in the assay on HS 578T breast it was 113%; in the assay with NCI/ADR-RES ovarian, 98.2%; in the assay with T-47D breast, 90.4%; in the assay on BT-549 breast, 96.8%. Besides, the growth was 71.5% in the assay with MDA-MB-435 melanoma; 46.6% with SW-620 colon; 57.3% with MCF7 breast; 10% (active) in the assay with HCT-116 colon; 106% with HCC-2998 colon; 91.5% in the assay with KM12 colon.

On to `CCOC(=O)CSC(=S)SCC(=O)OCC`, for which the growth in the assay on SR leukemia was 84.8%; in the assay with RPMI-8226 leukemia it was 95.4%; in the assay on OVCAR-8 ovarian it was 93%; with OVCAR-5 ovarian, 107%; in the assay with OVCAR-4 ovarian it was 97.4%; in the assay on SK-OV-3 ovarian, 98.2%. The growth was 117% in the assay with IGROV1 ovarian; 122% with OVCAR-3 ovarian; 106% in the assay with HS 578T breast; 106% with NCI/ADR-RES ovarian; 89.6% in the assay on T-47D breast; 106% with BT-549 breast. For the same compound, the growth in the assay on MDA-MB-435 melanoma is 94.9%; in the assay on SW-620 colon it was 135%; in the assay with MCF7 breast it was 88.7%; in the assay on HCT-116 colon, 99.1%; in the assay with HCC-2998 colon, 105%; in the assay on KM12 colon, 100%.

On to `CCn1nc(-c2ccc(C(=O)OC)cc2)nc2c(=O)n(C)c(=O)nc1-2`, for which the growth in the assay with SR leukemia is 7.67% (active); in the assay with RPMI-8226 leukemia, 61.2%; in the assay on OVCAR-8 ovarian, 45.8%; in the assay on OVCAR-5 ovarian it was 105%; in the assay with OVCAR-4 ovarian, 14.1%; with SK-OV-3 ovarian it was 9.16% (active). Besides, the growth in the assay with IGROV1 ovarian was 87.4%; in the assay on OVCAR-3 ovarian, 25.7%; in the assay with HS 578T breast, 35.6%; in the assay with NCI/ADR-RES ovarian, 70%; in the assay on T-47D breast, 84.1%; with BT-549 breast it was 98.2%. Moreover, the growth in the assay with MDA-MB-435 melanoma is 64.1%; in the assay on SW-620 colon it was 97.7%; in the assay with MCF7 breast, 80%; in the assay on HCT-116 colon it was 51.5%; in the assay with HCC-2998 colon, 116%; with KM12 colon, 80.4%.

With `COc1cc(C2C(C#N)=C(c3c[nH]c4ccccc34)Nc3nc(N)[nH]c(=O)c32)cc(OC)c1OC` (configuration not stated), the growth in the assay with SR leukemia was 78.7%; in the assay on RPMI-8226 leukemia, 98.2%; in the assay with OVCAR-8 ovarian, 99.1%; in the assay on OVCAR-5 ovarian it was 96.8%; in the assay with OVCAR-4 ovarian, 75.2%; with SK-OV-3 ovarian it was 80.6%. The growth in the assay on IGROV1 ovarian was 80.3%; with OVCAR-3 ovarian it was 21%; in the assay on HS 578T breast it was 96%; in the assay with NCI/ADR-RES ovarian, 100%; with T-47D breast, 36.2%; with BT-549 breast, 51.6%. Further, the growth with MDA-MB-435 melanoma was 38.1%; in the assay on SW-620 colon, 86.9%; in the assay on MCF7 breast it was 42.2%; in the assay on HCT-116 colon it was 74%; with HCC-2998 colon, 93.1%; in the assay on KM12 colon it was 94.1%.

As for `COc1cc(-c2cc(-c3ccc(C)cc3)nc3nc(N)[nH]c(=O)c23)ccc1Oc1ccnc2cc(Cl)ccc12`, the growth in the assay with SR leukemia was 50.9%; with RPMI-8226 leukemia it was 60.1%; with OVCAR-8 ovarian it was 79.5%; in the assay with OVCAR-5 ovarian, 115%; with OVCAR-4 ovarian, 66.3%; in the assay with SK-OV-3 ovarian, 95.3%. Besides, the growth is 77.9% in the assay with IGROV1 ovarian; 84.1% with OVCAR-3 ovarian; 91.2% with HS 578T breast; 100% in the assay with NCI/ADR-RES ovarian; 69.6% in the assay with T-47D breast; 112% in the assay with BT-549 breast. In addition, the growth with MDA-MB-435 melanoma is 85.3%; in the assay on SW-620 colon it was 98.2%; in the assay with MCF7 breast it was 51.2%; in the assay on HCT-116 colon, 88.8%; with HCC-2998 colon, 79.5%; in the assay on KM12 colon, 67%.

Regarding `COc1cc2ccnc(C=O)c2cc1OC`, the growth is 1.19% (active) with SR leukemia; 50.6% in the assay on RPMI-8226 leukemia; 44.2% with OVCAR-8 ovarian; 93.1% with OVCAR-5 ovarian; 80.9% in the assay with OVCAR-4 ovarian; 106% in the assay with SK-OV-3 ovarian. The growth in the assay on IGROV1 ovarian was 70.5%; in the assay with OVCAR-3 ovarian, 24.9%; with HS 578T breast, 93.4%; in the assay with NCI/ADR-RES ovarian, 54.4%; with T-47D breast it was 60.7%; in the assay on BT-549 breast, 56.3%. In addition, the growth in the assay with MDA-MB-435 melanoma was 31.1%; in the assay with SW-620 colon, 30.2%; in the assay on MCF7 breast, 23.8%; in the assay on HCT-116 colon it was 9.15% (active); with HCC-2998 colon, 104%; in the assay on KM12 colon, 92.1%.

On to `CCN1CCN(c2nc(NNC(=O)c3cccc(OC)c3)nc(N3CCN(C(c4ccccc4)c4ccccc4)CC3)n2)CC1`, for which the growth in the assay on SR leukemia was -11.8% (active); in the assay on RPMI-8226 leukemia it was 5.26% (active); in the assay on OVCAR-8 ovarian, 65%; in the assay on OVCAR-5 ovarian, 101%; in the assay on OVCAR-4 ovarian, 62.4%; in the assay with SK-OV-3 ovarian, 76.1%. Further, the growth is 58.5% in the assay on IGROV1 ovarian; 72.6% with OVCAR-3 ovarian; 64.3% in the assay on HS 578T breast; 76.2% with NCI/ADR-RES ovarian; 47.9% in the assay with T-47D breast; 63.3% in the assay on BT-549 breast. The growth was 19.5% in the assay on MDA-MB-435 melanoma; 69.5% with SW-620 colon; 12.8% in the assay on MCF7 breast; 26.7% in the assay with HCT-116 colon; -16.4% (active) in the assay with HCC-2998 colon; 25.7% with KM12 colon.

As to `COc1cc(-c2nc3ccc(C)cc3[nH]2)ccc1OCc1nnc(-c2ccc(CC(C)C)cc2)o1`, the growth with SR leukemia is -2.79% (active); with RPMI-8226 leukemia, 68.9%; in the assay on OVCAR-8 ovarian, 97.8%; in the assay with OVCAR-5 ovarian it was 102%; with OVCAR-4 ovarian, 91.2%; in the assay with SK-OV-3 ovarian, 94.4%. Moreover, the growth in the assay on IGROV1 ovarian was 91.4%; in the assay on OVCAR-3 ovarian it was 101%; with HS 578T breast, 84%; with NCI/ADR-RES ovarian, 96%; in the assay with T-47D breast it was 77.2%; in the assay with BT-549 breast, 101%. In addition, the growth in the assay with MDA-MB-435 melanoma is 99.6%; in the assay with SW-620 colon, 106%; in the assay with MCF7 breast, 79.8%; with HCT-116 colon it was 97.1%; with HCC-2998 colon, 115%; in the assay with KM12 colon, 97.5%.
